{"source": "PubChem BioAssay AID651591", "about": "(Broad Institute, 2012)", "note": "Results with a measured potency or affinity are listed apart. Calls of active or inactive are those of the source.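 Rule for the calls: active = compounds lowering cell ATP signal whose fitted half-effect dose is at most a set limit; inconclusive = flat fit showing moderate signal loss, or unreliable curve fit; inactive = the rest, including signal increases.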"}
{"assay": "A375 melanoma cell viability loss, dose response, counter-screen for MITF modulator project, CellTiter-Glo luminescence, dry powder, set 9 (AID 651591)", "settings": "CellTiter-Glo ATP luminescence, 24 h; series mostly up to 35 µM; activity change, negative = cytotoxicity: at the top concentration"}
{"smiles": "NC1=C(NS(=O)(=O)c2ccccc2)C(=O)c2ccccc2C1=O", "activity change, negative = cytotoxicity": "-5.18% (inactive)"}
{"smiles": "O=C1C=C(NS(=O)(=O)c2cccs2)C(=O)c2ccccc21", "activity change, negative = cytotoxicity": "-2.97% (inactive)"}
{"smiles": "O=C1C=C(NS(=O)(=O)c2ccc(Br)cc2)C(=O)c2ccccc21", "activity change, negative = cytotoxicity": "-3.17% (inactive)"}
{"smiles": "NC1=C(NS(=O)(=O)c2ccc(Br)s2)C(=O)c2ccccc2C1=O", "activity change, negative = cytotoxicity": "0.175% (inactive)"}
{"smiles": "O=C1C=C(NS(=O)(=O)c2ccccc2)C(=O)c2ccccc21", "activity change, negative = cytotoxicity": "-10.1% (inactive)"}
{"smiles": "NC1=C(NS(=O)(=O)c2ccc(Br)cc2)C(=O)c2ccccc2C1=O", "activity change, negative = cytotoxicity": "1.99% (inactive)"}
{"smiles": "O=C1C(Nc2ccccc2)=C(c2ccccc2)C(=O)c2ccccc21", "activity change, negative = cytotoxicity": "-6.4% (inactive)"}
{"smiles": "CC(C)N1CCN(C2=C(Nc3ccc(F)cc3F)C(=O)c3ccccc3C2=O)CC1", "activity change, negative = cytotoxicity": "-13% (inactive)"}
